Rows were chosen to be rich in hits. Some 7.1% of all compounds tested hit in one or more screens of this group.
MCF10A rereplic: DNA re-replication induction in MCF 10a cells | Potency, µM (doses to about 46.1 µM), actives largely listed as activators | MCF 10A DNA re-replication, Hoechst nuclear intensity, 48 h | 350,000 compounds, 2.9% hits | AID 624296; note: nearly all actives have a fitted effect of over 50% in size
AT treatment: potential ataxia-telangiectasia treatments restoring KAP-1 phosphorylation; F2112 A-T fibroblasts, KAP-1 phosphorylation AlphaLISA; neocarzinostatin DNA damage 30 min before lysis; Potency, µM (titrated, usually from 57.5 µM), most hits filed as activators; 320,000 compounds, 0.19% hits; note: nearly all actives have a fitted effect of over 45% in size
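hTERT-immortalized A-T patient fibroblasts (F2112), 500 cells/well in OPTI-MEM, 1% FBS, got compounds for 60 min, then NCS for 30 min at 37C. Lysates were then assayed for phospho-KAP-1 by AlphaLISA (anti-pKAP1 donor, anti-KAP1 acceptor beads), 6 hr at 25C.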
ELG1 genotox: genotoxicity induction in ELG1-luciferase HEK293T cells | AID 504466 | Potency, µM (titrated, usually from 46 µM), most hits filed as activators | 330,000 compounds, 1.3% hits | HEK293T ELG1-luciferase reporter, luminescence, 16 h; note: nearly all actives have a fitted effect of over 60% in size
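HEK293T cells expressing luciferase-tagged ELG1 were treated with compound or DMSO for 16 hr at 37°C. Luciferase activity was then read after 30 min with ONE-Glo at room temperature; rising signal flags genetic stress.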
ELG1 repair inh: inhibitors of ELG1-dependent DNA repair in HEK293T cells. HEK293T ELG1-luciferase reporter, luminescence, 16 h; DNA damage induced by 5-fluorouridine. Potency, µM (series often up to 46.1 µM), hits mostly inhibitors. 330,000 compounds, 2.3% hits. AID 504467; note: nearly all actives have a fitted effect of over 55% in size
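Quantitative HTS, concentration-response format. 2,000 cells/well co-treated with 5-fluorouridine and compound, 16 hr in 5% CO2 at 37 °C; ONE-Glo luminescence read after 30 min.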
SW480 rereplic: DNA re-replication induction in SW480 cells. SW480 DNA re-replication, Hoechst DNA content imaging, 48 h. Potency, µM (series often up to 46.1 µM), usual class: activators. 340,000 compounds, 1.8% hits; note: nearly all actives have a fitted effect of over 55% in size
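SW480 cells exposed to compounds for 48 hr at 37 C, 5% CO2, then Hoechst-stained 40 min. Nuclear DNA content imaged by fluorescence scanning (405 nm excitation, 500-530 nm emission); re-replication scored as increased high-intensity nuclei.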
p53 reactivation: mutant p53 re-activation in reporter cells; 320,000 compounds, 0.063% hits; H1299 p53-A138V BP100-luciferase reporter, luminescence, 24 h; Potency, µM (series often up to 92.2 µM), most hits filed as activators; AID 504706; note: nearly all actives have a fitted effect of over 45% in size
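H1299 (p53-null), stable ts p53-A138V + BP100-Luc; 1000 cells/well, Opti-MEM/10% FBS; cpd 4 pt, 1:5; 24 h, 37 deg C, 5% CO2; detection reagent 10 min RT; luminescence.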
Each line names hits and unclear results; the compound was inactive in the other large screens. Calls come from the whole dose curve; as a rule, active = well fitted curve in the direction sought with a large enough effect; inconclusive = small, poorly fitted or top-dose-only effect, or another doubt; inactive = no such curve, though single readings can be large; an effect the other way counts as inactive or inconclusive.

CCC(=O)Oc1oc(-c2ccccc2)nc1C=Nc1ccc(C)cc1	ELG1 repair inh inconclusive
Cc1ccc(NC(=S)N(CCN(C)C)Cc2cc3cc(C)ccc3[nH]c2=O)cc1	none
CNC(=O)c1c(NC(=O)c2ccc(N3C(=O)CCC3=O)cc2)sc2c1CCC(C)C2 (configuration not stated)	none (no result: AT treatment, ELG1 genotox, ELG1 repair inh, p53 reactivation)
COc1cc2c(cc1OC)C(c1cccs1)N(C(=O)c1cccnc1)CC2 (configuration not stated)	MCF10A rereplic inconclusive, SW480 rereplic 5.2µM
COc1cc2c(cc1OC)C(C)N(C(=O)c1c(-c3ccccc3)noc1C)CC2 (configuration not stated)	MCF10A rereplic 12µM, ELG1 repair inh inconclusive, SW480 rereplic inconclusive
COCC(=O)Nc1nc2ccc(C)cc2s1	ELG1 genotox 2.1µM, ELG1 repair inh inconclusive, p53 reactivation inconclusive
CSc1ccc(/C=N/n2c(C)cc(C)cc2=O)cc1	ELG1 genotox 10µM, ELG1 repair inh inconclusive
O=C(N/N=C/c1cc([N+](=O)[O-])cc(Br)c1O)C12CC3CCC(CC(C3)C1)C2	MCF10A rereplic inconclusive, ELG1 repair inh 23µM
N=c1n(Cc2ccccc2)c2ccccc2n1CC(O)COc1ccccc1 (configuration not stated)	MCF10A rereplic 26µM, ELG1 repair inh inconclusive, SW480 rereplic inconclusive
CCN(CC)CCC(=O)N1c2ccccc2Sc2ccc(Cl)cc21	MCF10A rereplic 30µM, SW480 rereplic 14µM
COc1cc(NC(=O)CN(C)Cc2ccc(OC(F)F)cc2)c(C)cc1[N+](=O)[O-]	ELG1 repair inh inconclusive
O=C(O)C(Cc1ccc(OS(=O)(=O)Cc2ccccc2)cc1)NS(=O)(=O)Cc1ccccc1 (configuration not stated)	none (no result: AT treatment, ELG1 genotox, ELG1 repair inh, p53 reactivation)
O=C(CSc1nnc(-c2ccccn2)n1Cc1ccccc1)Nc1ccc2c(c1)OCO2	ELG1 repair inh 21µM
O=C(CSc1nc2ncc(Cl)cc2[nH]1)c1c[nH]c2ccccc12	MCF10A rereplic 23µM
CCCCCCCCn1c2c(c(=N)c3ccccc31)CCC2	MCF10A rereplic inconclusive
Brc1ccccc1-c1nc(-c2ccccc2)no1	ELG1 genotox inconclusive, ELG1 repair inh inconclusive, p53 reactivation inconclusive (no result: MCF10A rereplic, SW480 rereplic)
CC1=C(C(=O)OC(C)C)C(/C=C/c2ccccc2)NC(=O)N1 (configuration not stated)	MCF10A rereplic inconclusive, ELG1 repair inh inconclusive
C=CCn1cnc2c(c1=O)c1nc3ccccc3nc1n2-c1ccccc1	none (no result: MCF10A rereplic, SW480 rereplic)
CCOC(=O)CN1C(=O)NC2(CCCc3ccccc32)C1=O (configuration not stated)	none
CC(OC(=O)/C(C#N)=C/c1ccc(N(C)C)cc1)C(=O)N(C)Cc1ccccc1 (configuration not stated)	MCF10A rereplic 16.4µM, SW480 rereplic inconclusive
Cc1nc(N2CCCCC2C)c2c(C)c(C(=O)Nc3cccc(C(F)(F)F)c3)sc2n1 (configuration not stated)	MCF10A rereplic 18µM
O=C(Nc1ccc2c(c1)CCC2)c1cccc(F)c1	ELG1 genotox 8.2µM, ELG1 repair inh inconclusive, p53 reactivation inconclusive
COc1ccc(C2(c3ccc(OC)cc3)NC(=O)N(CC(=O)NC3CCS(=O)(=O)C3)C2=O)cc1 (configuration not stated)	none
CC1(C)Cc2ccccc2C(/C(C#N)=N/O)=N1	none
Cc1ccc(C(=O)CSc2nnc(-c3ccc4[nH]c(C)c(C)c4c3)o2)cc1C	none
Cc1nc(-c2ccccc2)sc1C(=O)NN	MCF10A rereplic 18µM, SW480 rereplic inconclusive
COCc1c(C(=O)Nc2ccc(C)c(S(=O)(=O)N3CCOCC3)c2)oc2ccccc12	MCF10A rereplic inconclusive (no result: AT treatment, ELG1 genotox, ELG1 repair inh, p53 reactivation)
COc1cccc(-c2csc(NC(=O)Nc3ccccc3)n2)c1	MCF10A rereplic inconclusive, ELG1 repair inh inconclusive
Cc1cccc(-c2cc3nc(C)cc(NCCCN(C)C)n3n2)c1	MCF10A rereplic inconclusive, ELG1 genotox inconclusive, ELG1 repair inh inconclusive
COc1cc2cnc(-c3ccccc3)c(-c3cccc(C(F)(F)F)c3)c2cc1OC	ELG1 repair inh 13µM, SW480 rereplic inconclusive
CCOc1cc(-c2cc(-c3ccc(C)cc3)nc(N)c2C#N)ccc1O	MCF10A rereplic 21µM, ELG1 repair inh 16µM, SW480 rereplic 16µM
CCCn1nc(C(=O)NC2CC2)c2ccccc2c1=O	none
CCCCc1cc(=O)oc2cc(C)c(CN3CCCC3)c(O)c12	MCF10A rereplic inconclusive
CCCc1ccc(OCC(O)CN2CCCC2)cc1 (configuration not stated)	MCF10A rereplic 14.6µM (no result: p53 reactivation)
CCOC(=O)N1CCC(NC(=O)CS(=O)Cc2nc(-c3ccc(C)cc3)oc2C)CC1 (configuration not stated)	SW480 rereplic inconclusive
CC(Oc1ccccc1)C(=O)Nc1cc(Cl)ccc1-n1cncn1 (configuration not stated)	none
CCOc1ccc(C(=O)NNC(=O)CN2C(=O)C3CC=CCC3C2=O)cc1OC (configuration not stated)	none
CCOc1ccc(C(=O)N2CCN(S(=O)(=O)c3cccs3)CC2)c(OCC)c1	none
Cc1cc(NC(=O)CCCSc2nc(-c3ccco3)cc(C(F)(F)F)n2)n(-c2ccccc2)n1	ELG1 repair inh 16.4µM
O=C(COC(=O)Cc1ccccc1[N+](=O)[O-])Nc1nnc(-c2ccccc2)o1	MCF10A rereplic 18.4µM
COC(=O)c1sccc1NC(=O)CSc1nnnn1-c1ccccc1C	ELG1 repair inh 18µM
COc1ccc(NS(=O)(=O)c2ccc3oc(SC(C)C(N)=O)nc3c2)cc1 (configuration not stated)	none
Cc1c(C(=O)OCCOC(C)C)[nH]c2c1C(=O)CC(c1ccco1)C2 (configuration not stated)	MCF10A rereplic inconclusive, SW480 rereplic 1.5µM
Cn1nnnc1Sc1ncnc2scc(-c3ccc(F)cc3)c12	MCF10A rereplic inconclusive, SW480 rereplic 10µM
COc1ccc(-n2nc(C(=O)NCC(=O)N3CCCCCC3)c3ccccc3c2=O)cc1OC	SW480 rereplic inconclusive
COc1ccccc1-c1nc(-c2ccccc2)nc(N2CCN(C)CC2)c1C#N	MCF10A rereplic inconclusive, ELG1 repair inh 21µM, SW480 rereplic inconclusive
COc1ccccc1C1C(C(N)=O)=C(C)Nc2nc(-c3ccccc3Cl)nn21 (configuration not stated)	ELG1 repair inh inconclusive
COc1ccc(Nc2ncc3c(n2)CC(c2ccc(C)cc2)CC3=O)cc1 (configuration not stated)	ELG1 repair inh inconclusive, SW480 rereplic inconclusive
Cc1ccc2oc(-c3ccco3)cc(=O)c2c1	ELG1 genotox 20.6µM, ELG1 repair inh inconclusive
CC(=O)c1c(C)[nH]c(C(=O)N2CCN(c3cc(Cl)ccc3C)CC2)c1C	MCF10A rereplic 10µM, ELG1 repair inh 3.7µM, SW480 rereplic 9.2µM
CC(=O)C1=C(O)C(=O)N(c2ccccn2)C1c1cccc(F)c1 (configuration not stated)	none
COc1ccc(OC)c(NC(=O)NCc2ccc(F)cc2)c1	none

Screening data: PubChem, National Center for Advancing Translational Sciences (NCATS)
